GSIS activator: primary screen for activators of insulin secretion dependent on glucose, INS-1E cells, GLuc reporter luminescence. INS-1E GLuc reporter insulin secretion, 2-3 h. activation, % at 16.6 µM. 370,000 compounds, 0.61% hits. AID 743287;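 active = lowest replicate activation of at least 40%, so every replicate reaches that level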
SIRT5 inh: inhibitors of human sirtuin-5 desuccinylase; Q9NXA8; 330,000 compounds, 1.1% hits; AID 652115; inhibition, % at 15 µM; Purified SirT5, succinyl-peptide AMC, trypsin-coupled fluorescence; in the data active = inhibition above about 15%
ERAP1 HTS inh: blocks human ERAP1 aminopeptidase activity; Q9NZ08; recombinant ERAP1, Leu-AMC fluorescence, 60 min; inhibition, % at 10.7 µM; 340,000 compounds, 0.15% hits;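 active = mean replicate inhibition of at least 30%, or all replicates individually reaching that 30% level; inactive = mean below 30% and not every replicate reaching it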
Target sequence (Q9NZ08 whole entry, looked up): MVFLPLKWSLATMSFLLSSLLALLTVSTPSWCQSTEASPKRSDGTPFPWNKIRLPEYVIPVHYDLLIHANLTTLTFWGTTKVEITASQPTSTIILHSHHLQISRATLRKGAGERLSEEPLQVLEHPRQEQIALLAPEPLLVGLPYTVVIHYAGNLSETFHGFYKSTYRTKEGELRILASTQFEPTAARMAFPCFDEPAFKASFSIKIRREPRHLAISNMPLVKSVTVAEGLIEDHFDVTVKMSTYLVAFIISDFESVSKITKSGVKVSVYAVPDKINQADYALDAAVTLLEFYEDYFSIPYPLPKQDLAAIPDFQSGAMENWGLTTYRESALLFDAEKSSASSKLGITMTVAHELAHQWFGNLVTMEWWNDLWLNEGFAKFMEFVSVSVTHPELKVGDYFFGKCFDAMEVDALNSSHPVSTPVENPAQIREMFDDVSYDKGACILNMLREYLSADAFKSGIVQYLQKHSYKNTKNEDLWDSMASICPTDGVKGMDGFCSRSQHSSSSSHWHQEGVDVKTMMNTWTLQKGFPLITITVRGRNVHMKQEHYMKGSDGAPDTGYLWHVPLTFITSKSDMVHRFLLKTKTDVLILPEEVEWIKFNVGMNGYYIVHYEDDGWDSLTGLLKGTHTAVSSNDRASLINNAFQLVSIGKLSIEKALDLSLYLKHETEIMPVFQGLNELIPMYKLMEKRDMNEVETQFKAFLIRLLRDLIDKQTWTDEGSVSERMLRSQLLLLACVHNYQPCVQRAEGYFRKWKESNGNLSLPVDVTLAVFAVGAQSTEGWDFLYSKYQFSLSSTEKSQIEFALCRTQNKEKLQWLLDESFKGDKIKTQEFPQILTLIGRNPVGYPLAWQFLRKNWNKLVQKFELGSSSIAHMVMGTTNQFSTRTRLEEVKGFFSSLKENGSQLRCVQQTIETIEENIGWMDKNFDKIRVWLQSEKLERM
Casp6 inh: inhibitors of human caspase-6. P55212. purified caspase-6, Z-VEID-R110 cleavage fluorescence. inhibition, % at 12.5 µM. 350,000 compounds, 0.53% hits;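 active = mean inhibition across replicates at least about 35%, with every replicate also reaching that limit, limit read from the data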
FGF22 binding: binders of recombinant human FGF22 by thermal shift; activity (Tm shift, normalised), % at 9.99 µM; Q9HCT0; SYPRO orange fluorescence; percent of sucrose octasulfate shift, DMSO zero; 340,000 compounds, 1.5% hits;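 active = mean Tm shift, scaled 0 neutral to 100 positive control, at about 1.3% or above, every replicate too, limit read from the data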
Large screens that a line does not name were inactive. This is a sample that favours compounds with a hit; in the whole collection about 3.3% have one here.

Cc1ccc(S(=O)(=O)Nc2ccc3c(c2)C(=O)N([C@H](C)CO)C[C@@H](C)[C@H](CN(C)S(=O)(=O)c2ccc(F)cc2)OCCCC[C@@H](C)O3)cc1	none
Cc1ccc2c(Cl)c(C)c(N3CCCCC3)nc2n1	GSIS activator 53 (no result: SIRT5 inh, ERAP1 HTS inh, Casp6 inh, FGF22 binding)
COCC(=O)N1[C@@H]2Cn3c(ccc(/C=C/c4ccccc4)c3=O)[C@H]1[C@@H](C(=O)N1CCOCC1)[C@@H]2CO	ERAP1 HTS inh 128
CCCC(=O)Nc1ccc2c(c1)C(=O)N(C)[C@@H]1CC[C@@H](CC(=O)NCC3CC3)O[C@H]1CO2	none (no result: SIRT5 inh)
CO[C@H]1CN(C)C(=O)c2ccc(NC(C)=O)cc2OC[C@H](C)N(Cc2cccnc2)C[C@@H]1C	none (no result: SIRT5 inh, ERAP1 HTS inh, Casp6 inh, FGF22 binding)
COc1cccc(CN2CC3(CCN(CC4CC4)CC3)c3c([nH]c4cc(OC)ccc34)[C@H]2CO)c1	none (no result: ERAP1 HTS inh, Casp6 inh)
COCC(=O)N1C[C@H](C)[C@H](OC)CN(C)C(=O)c2cc(NC(=O)C3CCC3)ccc2OC[C@@H]1C	SIRT5 inh 24
C[C@@H]1CN([C@@H](C)CO)C(=O)c2cc(NS(=O)(=O)c3cn(C)cn3)ccc2O[C@@H]1CN(C)Cc1ccc(Cl)c(Cl)c1	none
COCC(=O)Nc1ccc2c(c1)C(=O)N(C)C[C@@H](OC)[C@H](C)CN(C(=O)c1ccncc1)[C@H](C)CO2	none
CCS(=O)(=O)N1CC(=O)N2[C@H](CO)[C@H](c3ccc(C4=CCCC4)cc3)[C@@H]2C1	none (no result: FGF22 binding)
CCOc1ccc(Cc2c(C)[nH]c3ccc(C(=O)O)cc3c2=S)cc1	SIRT5 inh 28.8
CCC(CO)Oc1cc(NC(=O)c2ccc(F)cc2)c2ncn(C(C)C)c2c1 (configuration not stated)	none (no result: SIRT5 inh)
O=C(O)CCCCCCC(=O)Nc1ccc(C2OC(CSCCO)CC(c3ccccc3)O2)cc1 (configuration not stated)	none (no result: GSIS activator)
C[C@H](CO)N1C[C@H](C)[C@H](CN(C)C(=O)c2ccccc2F)Oc2ncc(-c3ccccc3)cc2C1=O	none (no result: ERAP1 HTS inh)
COc1ccc(/C=C(/NC(=O)c2ccccc2)C(=O)N2CCCC2)cc1OC	none
CCOc1cccc2sc(N(CCCN(C)C)C(=O)c3ccc(S(=O)(=O)N4CCc5ccccc5C4)cc3)nc12	none
Cc1ccc(S(=O)(=O)Nc2ccc3c(c2)C(=O)N([C@@H](C)CO)C[C@H](C)[C@H](CN(C)S(=O)(=O)c2cccs2)OCCCC[C@@H](C)O3)cc1	SIRT5 inh 18
Cc1ccc(S(=O)(=O)N(C)C[C@H]2OCCCC[C@H](C)Oc3ccc(NS(=O)(=O)c4ccc(F)cc4)cc3C(=O)N([C@H](C)CO)C[C@@H]2C)cc1	SIRT5 inh 20.5
Cc1ccc(S(=O)(=O)Nc2ccc3c(c2)C(=O)N([C@H](C)CO)C[C@@H](C)[C@H](CN(C)S(=O)(=O)c2ccccc2)OCCCC[C@H](C)O3)cc1	none (no result: FGF22 binding)
CC1=CC(C)C(C(=O)O)C(C(=O)O)C1 (configuration not stated)	none
O=c1c2ccccc2nc(/C=C/c2cccnc2)n1CCc1ccccc1	none
[O-]/C(=C(\C(=S)NCc1ccccc1)[n+]1ccccc1)c1ccc(Cl)s1	FGF22 binding 43
CN1C(=O)c2cc(NC(=O)c3cccc(F)c3)ccc2OC[C@H]2O[C@@H](CC(=O)NCc3ccccc3Cl)CC[C@H]21	FGF22 binding 1.6
COc1ccc(C)cc1NC(=O)CCN1CCN(c2ccccc2)CC1	none
CC(C)CCNC(=O)C(=O)NC1CCCC1	FGF22 binding 44
COc1cc(/C=C/C(=O)OCC(=O)NCC2CCCO2)ccc1OCC#N (configuration not stated)	none (no result: SIRT5 inh, ERAP1 HTS inh, Casp6 inh, FGF22 binding)
Cc1cccc(NCc2ccccc2)c1	GSIS activator 95
C[C@@H]1CN([C@H](C)CO)C(=O)Cc2cc(NC(=O)Nc3ccccc3)ccc2O[C@H]1CN(C)C(=O)Nc1ccc(F)cc1	none
COc1cccc(Nc2nc(CN3CCOCC3)nc3sc4c(c23)CCCC4)c1	SIRT5 inh 22
CN1C(=O)c2cc(NC(=O)c3cccc(F)c3)ccc2OC[C@@H]2O[C@@H](CC(=O)NCC3CC3)CC[C@@H]21	none (no result: FGF22 binding)
C[C@H]1CCCCO[C@H](CN(C)Cc2ccncc2)[C@@H](C)CN([C@@H](C)CO)C(=O)c2cc(NS(=O)(=O)c3cn(C)cn3)ccc2O1	none
COCC(=O)N1[C@@H](CO)[C@H](c2ccc(-c3ccccc3)cc2)C12CN(C(C)=O)C2	none
Cc1nnc(NC(=O)CSc2n[nH]c(-c3ccccc3C)n2)s1	none
C=CCNc1nnc(Cl)c2ccccc12	SIRT5 inh 26
S=c1nn[nH]c2ccccc12	FGF22 binding 43 (no result: GSIS activator, SIRT5 inh)
O=C(C[C@H]1C[C@H]2c3cc(NC(=O)c4cccnc4)ccc3O[C@H]2[C@@H](CO)O1)NCC1CC1	none
O=C(NCCc1c[nH]c2ccccc12)c1ccccc1	none
Cc1sc(NC(=O)c2ccco2)c(C(=O)c2ccc(Cl)cc2)c1C	SIRT5 inh 16
C[C@@H]1CN([C@H](C)CO)S(=O)(=O)c2ccc(-c3cccc(F)c3)cc2O[C@@H]1CN(C)S(=O)(=O)c1ccccc1	SIRT5 inh 16
C[C@H](CO)N1C[C@H](C)[C@@H](CN(C)C(=O)Nc2ccccc2)OCc2cnnn2CCCC1=O	none
CCCCC(=O)NNC(=O)c1c(O)c2ccccc2[nH]c1=O	SIRT5 inh 16 (no result: ERAP1 HTS inh)
CCC(CNc1cc(OC)cc2cccnc12)NC1CCCCC1 (configuration not stated)	Casp6 inh 71
C[C@@H]1CN([C@@H](C)CO)C(=O)c2cc(NC(=O)c3ccncc3)ccc2O[C@@H](C)CCCCO[C@H]1CN(C)Cc1ccc2c(c1)OCO2	none
O=c1c2ccccc2nc2c3ccccc3c(NCc3ccccn3)nn12	SIRT5 inh 111.6
C[C@H]1CN([C@@H](C)CO)C(=O)c2cc(C#CCc3ccccc3)cnc2O[C@@H]1CN(C)C(=O)C1CC1	GSIS activator 72
C[C@@H]1CN([C@H](C)CO)C(=O)CCCn2nncc2CO[C@@H]1CN(C)Cc1ccc(-c2ccccc2)cc1	none
CCCCCCCCCCCCCCCC[N+](C)(C)CCl	ERAP1 HTS inh 88 (no result: GSIS activator, SIRT5 inh)
CN=C(NC(=O)Nc1c(C)cccc1C)NC(=O)Nc1c(C)cccc1C	FGF22 binding 44
C[C@@H]1CCCCO[C@@H](CN(C)S(=O)(=O)c2cccs2)[C@H](C)CN([C@H](C)CO)C(=O)c2cc(NC(=O)Nc3ccc(F)cc3)ccc2O1	SIRT5 inh 17
O=C(COC(=O)c1ccc([N+](=O)[O-])o1)Nc1ccc(Br)cc1F	Casp6 inh 38
O=C(Nc1ccccc1)c1ccc(S(=O)(=O)N2CCCC2)cc1	none (no result: SIRT5 inh, ERAP1 HTS inh, Casp6 inh, FGF22 binding)
COc1ccc(OCCN2C(=O)NC3(CCc4ccccc4C3)C2=O)cc1 (configuration not stated)	FGF22 binding 44
CC1(C(=O)NS(=O)(=O)c2ccccc2Cl)CCN1C(=O)C1(c2ccccc2)CCCC1 (configuration not stated)	GSIS activator 92
O=S(=O)(N[C@H]1CC[C@@H](CCn2cc(-c3ccccn3)nn2)O[C@@H]1CO)c1cccc(F)c1	none
COC(=O)[C@@]1(Cc2ccccc2)N=C(c2ccc(OCCCO)cc2)O[C@H]1c1ccccc1CN=[N+]=[N-]	SIRT5 inh 19.5 (no result: GSIS activator)
CCC(=O)N1[C@@H]2c3ccc(-c4ccccc4F)c(=O)n3C[C@H]1[C@H](CO)[C@H]2C(=O)NC1CCCC1	none
CCSc1nnc(-c2cccnc2)n1-c1ccc(C)c(Cl)c1	GSIS activator 64
COc1ccc(S(=O)(=O)N[C@H]2CC[C@@H](CC(=O)NCc3ccccc3F)O[C@H]2CO)cc1	none
CCOC(=O)C1(Cc2ccccc2)CCN(Cc2cnn(C(C)C)c2)CC1	none (no result: SIRT5 inh)
C[C@H]1CCCCO[C@H](CN(C)Cc2ccc(Cl)c(Cl)c2)[C@@H](C)CN([C@@H](C)CO)C(=O)c2cc(NS(=O)(=O)c3ccc(F)cc3)ccc2O1	SIRT5 inh 15
O=C(C[C@@H]1CC[C@@H]2[C@H](COC[C@H](O)CN2S(=O)(=O)c2cccc(Cl)c2)O1)NCc1ccncn1	none

Screening results from PubChem BioAssay.
